Compound activity as filed in PubChem.
INS-1E GSIS act: GLuc luminescence reporter in INS-1E cells, primary screen for activators of glucose-dependent secretion of insulin. INS-1E GLuc reporter insulin secretion, 2-3 h. activation, % at 16.6 µM. 370,000 tested, 0.61% active. AID 743287, 2014;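 active = lowest replicate activation of at least 40%, so every replicate reaches that level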;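 also: 0% = median of neutral control wells and 100% = median of IBMX positive control wells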
DYRK1A inh: rat Dyrk1A kinase inhibitors, primary screen, biochemical, single point, plate reader. Dual specificity tyrosine-phosphorylation-regulated kinase 1A (Rattus norvegicus), Q63470. ADP-Glo luminescence, NFATc1 peptide. inhibition, % at 12.5 µM. 310,000 tested, 0.43% active. AID 504441, 2011;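 also: plate controls were vehicle with enzyme for no effect and no enzyme for full effect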
Wnt act: Wnt/beta-catenin pathway activators, primary screen, cell-based, plate reader, single point; Wnt/beta-catenin reporter cell assay, activator; activation, % at 9.35 µM; 300,000 tested, 1.2% active; in the data active = activation above about 30%, passing the limit was not always enough;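 also: 0% = neutral control wells and 100% = positive control wells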
MITF TRPM1 HTS: activators of MITF-driven TRPM1 promoter reporter, primary screen, cell-based, SK-MEL-5, luciferase, single point; SK-MEL-5 TRPM1-promoter luciferase, 24 h; % of positive control, neutral wells = 0; activation, % at 12.5 µM; 300,000 tested, 0.75% active;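 active = mean activation of at least 80% with every replicate also reaching 80%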;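 also: 0% = neutral control wells and 100% = parthenolide positive control wells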
miR-122 sensor: miR-122 Renilla sensor signal increase in Huh7, primary screen, miR-122 inhibitor project, cell-based, single point, plate reader; Huh7 miR-122 Renilla luciferase sensor, 48 h; neutral wells = 0, positive control = 100; activation (reporter increase), % at 12.5 µM; 340,000 tested, 0.3% active;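 active = mean replicate activation score at least 90 and every replicate individually at or above 90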;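 also: higher luciferase means less miR-122 activity so hits act as miR-122 inhibitors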
NSD2 inh: NSD2 histone methyltransferase inhibitors, primary screen, biochemical, AlphaScreen, single concentration, set 2. Histone-lysine N-methyltransferase NSD2 (Homo sapiens), O96028. NSD2 peptide methylation, 120 min. inhibition, % at 12.5 µM. 310,000 tested, 0.54% active
Target sequence (O96028 whole entry, looked up): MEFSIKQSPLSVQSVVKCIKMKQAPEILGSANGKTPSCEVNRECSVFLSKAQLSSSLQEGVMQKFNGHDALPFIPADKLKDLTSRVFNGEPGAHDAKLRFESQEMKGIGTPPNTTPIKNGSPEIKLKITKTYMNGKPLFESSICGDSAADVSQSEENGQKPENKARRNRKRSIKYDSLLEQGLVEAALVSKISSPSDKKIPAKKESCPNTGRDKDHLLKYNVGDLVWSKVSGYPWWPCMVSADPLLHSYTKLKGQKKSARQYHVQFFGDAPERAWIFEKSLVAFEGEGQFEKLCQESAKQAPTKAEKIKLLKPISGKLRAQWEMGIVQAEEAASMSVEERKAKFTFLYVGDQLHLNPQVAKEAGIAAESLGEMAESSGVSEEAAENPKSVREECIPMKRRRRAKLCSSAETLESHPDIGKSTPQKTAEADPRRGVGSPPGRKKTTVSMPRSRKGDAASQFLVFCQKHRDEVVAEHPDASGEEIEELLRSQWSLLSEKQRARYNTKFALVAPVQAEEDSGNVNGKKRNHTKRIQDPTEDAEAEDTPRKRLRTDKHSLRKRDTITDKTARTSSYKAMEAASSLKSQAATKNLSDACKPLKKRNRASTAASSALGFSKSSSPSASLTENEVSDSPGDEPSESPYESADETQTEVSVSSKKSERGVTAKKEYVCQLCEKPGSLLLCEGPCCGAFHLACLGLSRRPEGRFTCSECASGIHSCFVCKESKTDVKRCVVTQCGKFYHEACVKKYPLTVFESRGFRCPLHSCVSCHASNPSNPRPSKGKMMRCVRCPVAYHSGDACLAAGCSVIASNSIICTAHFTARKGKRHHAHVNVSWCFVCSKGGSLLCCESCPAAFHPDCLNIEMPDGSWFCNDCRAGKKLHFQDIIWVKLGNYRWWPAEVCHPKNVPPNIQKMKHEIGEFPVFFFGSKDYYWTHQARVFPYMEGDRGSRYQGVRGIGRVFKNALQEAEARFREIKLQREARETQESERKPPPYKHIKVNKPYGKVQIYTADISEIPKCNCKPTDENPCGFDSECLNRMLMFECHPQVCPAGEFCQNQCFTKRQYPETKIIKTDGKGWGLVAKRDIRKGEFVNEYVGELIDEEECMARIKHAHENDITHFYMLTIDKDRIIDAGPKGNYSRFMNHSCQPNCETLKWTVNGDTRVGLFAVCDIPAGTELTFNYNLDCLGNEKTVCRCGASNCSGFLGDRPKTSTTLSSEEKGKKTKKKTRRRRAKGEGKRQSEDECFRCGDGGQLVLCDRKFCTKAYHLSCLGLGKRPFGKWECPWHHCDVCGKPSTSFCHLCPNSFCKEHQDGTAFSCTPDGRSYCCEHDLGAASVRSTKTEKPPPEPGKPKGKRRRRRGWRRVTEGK
Numbers without * were called inactive; [ ] = another dose, or the depositor's remark. Shown are actives, neighbours in structure and some others; about 2.4% of the full set was active somewhere. Rule as the data show it, unless noted: active = inhibition above about 50%; inactive = the rest.

For Cc1ccc(NC(=S)Nc2cccc3cnccc23)cc1C the results were INS-1E GSIS act -8.9, DYRK1A inh 36.3, Wnt act -0.9, MITF TRPM1 HTS 10.6, miR-122 sensor -11.8 and NSD2 inh 21.5.
`C[C@H]1CN([C@@H](C)CO)C(=O)c2cccc(NC(=O)Nc3ccc(F)cc3)c2O[C@H]1CN(C)Cc1ccc(Oc2ccccc2)cc1` gave INS-1E GSIS act -36.8 and miR-122 sensor 1.9[16.7 µM].
Screening CCC(=O)Nc1ccc2c(c1)OC[C@@H](C)N(Cc1nccs1)C[C@@H](C)[C@H](OC)CN(C)C2=O returned INS-1E GSIS act 0.5.
For O=C(Nc1ccc2c(c1)OCCO2)c1cccc(C(=O)Nc2ccc3c(c2)OCCO3)c1 the results were INS-1E GSIS act -25.9, DYRK1A inh 5.0, Wnt act 19.0, MITF TRPM1 HTS 40.8 and NSD2 inh -1.3.
Screening O=C1c2ccncc2C(=O)N1CNc1ccc(Cl)cc1 returned INS-1E GSIS act 5.1, DYRK1A inh -4.3, Wnt act 59.9*, MITF TRPM1 HTS 0.4 and NSD2 inh -0.8.
Screening CN(c1cccc(NC(=O)COc2ccc(Cl)cc2Cl)c1)S(C)(=O)=O returned DYRK1A inh 0.0, Wnt act 37.3*, miR-122 sensor -0.3 and NSD2 inh 7.4.
Screening CC(C)(C)S(=O)(=O)c1cnc(N2CCOCC2)nc1N returned INS-1E GSIS act 29.7, DYRK1A inh -3.5, Wnt act 2.5 and NSD2 inh 0.2.
`COCC(=O)N(C)C[C@H]1Oc2cc(C3=CCCC3)ccc2S(=O)(=O)N([C@H](C)CO)C[C@H]1C` gave INS-1E GSIS act 21.4.
`CCNC(=O)C[C@H]1CC[C@H]2[C@@H](COc3ccc(NC(=O)c4ccc(F)cc4)cc3C(=O)N2C)O1` gave INS-1E GSIS act -3.0 and miR-122 sensor -7.2[16.7 µM].
CNS(=O)(=O)c1cccc(C(=O)OCC(=O)c2cc(C)n(CC3CCCO3)c2C)c1 (centres undefined) was read as INS-1E GSIS act -7.5, DYRK1A inh -3.5, Wnt act 10.5, MITF TRPM1 HTS 32.8, miR-122 sensor -3.4 and NSD2 inh 3.0.
Cc1cc(C(=O)Nc2cccc3c2O[C@@H](CN(C)CC2CCCCC2)[C@@H](C)CN([C@@H](C)CO)C3=O)n(C)n1 was read as INS-1E GSIS act 23.7 and miR-122 sensor 94.4*[16.7 µM].
`C[C@H](CO)N1C[C@H](C)[C@@H](CN(C)C(=O)C2CCCCC2)Oc2ncc(C#CC3CCCCC3)cc2C1=O` gave INS-1E GSIS act 2.2.
`CCNC(=O)NC(=O)COc1ccccc1C#N` gave DYRK1A inh -2.4, MITF TRPM1 HTS 92.6*, miR-122 sensor -4.8 and NSD2 inh 5.8.
For COc1ccc2sc(NC(=O)CC(C)C)nc2c1 the results were DYRK1A inh 48.1, Wnt act 57.5*, MITF TRPM1 HTS inconclusive, miR-122 sensor -3.1 and NSD2 inh 6.8.
Screening O=C(Nc1nc2ccccc2s1)C1CCCO1 (centres undefined) returned INS-1E GSIS act 5.4, DYRK1A inh 3.5 and miR-122 sensor -8.8.
Screening COc1ccc(/C=C/C(=O)Nc2ccccc2)cc1OC returned INS-1E GSIS act 16.9, Wnt act 9.5 and MITF TRPM1 HTS 90.2*.
For CN(C)C(=O)[C@H]1[C@H](CO)[C@H]2Cn3c(ccc(-c4ccccc4)c3=O)[C@@H]1N2C(=O)C1CCC1 the results were INS-1E GSIS act 9.1.
`CCn1ccc(C(=O)Nc2ccc(Cl)cn2)n1` gave INS-1E GSIS act 17.5, DYRK1A inh 4.3 and Wnt act 32.1*.
COc1ccc(S(=O)(=O)N(C)C[C@H]2Oc3ccc(NC(=O)Nc4ccc(F)cc4)cc3C(=O)N([C@H](C)CO)C[C@H]2C)cc1 was read as INS-1E GSIS act -24.2 and miR-122 sensor 101.2*[16.7 µM].
COc1ccc2oc(C(=O)Nc3ccc(C)cn3)c(C)c2c1 was read as INS-1E GSIS act 28.2, DYRK1A inh -4.4, Wnt act 38.2*, MITF TRPM1 HTS 75.9 and NSD2 inh 6.0.
Screening O=C(C[C@@H]1CC[C@H]2[C@@H](COC[C@@H](O)CN2Cc2cccc(F)c2)O1)NCC1CCCCC1 returned INS-1E GSIS act -22.7 and miR-122 sensor 3.9[16.7 µM].
`Oc1ccc(NCc2ccccc2OCc2ccccc2)cc1` gave INS-1E GSIS act 12.0, DYRK1A inh -7.3, Wnt act 39.5*, MITF TRPM1 HTS -7.2 and NSD2 inh 1.5.
Oc1ccc(Br)cc1/C=N/N1CCCCC1 was read as INS-1E GSIS act -19.4, DYRK1A inh 3.3, Wnt act 3.1, MITF TRPM1 HTS 110.2*, miR-122 sensor 6.3 and NSD2 inh 5.1.
Screening O=C(NC1CCCCC1)C(c1ccc(F)cc1)N(Cc1ccccc1)C(=O)CN1C(=O)c2ccccc2S1(=O)=O (centres undefined) returned INS-1E GSIS act 111.4*, DYRK1A inh -1.9, Wnt act -0.3, MITF TRPM1 HTS -4.3, miR-122 sensor 2.3 and NSD2 inh -0.4.
O=c1oc(/C=C/c2ccccc2)nc2sc3c(c12)CCC3 was read as DYRK1A inh -2.8, Wnt act 5.9, MITF TRPM1 HTS 104.6*, miR-122 sensor -2.2 and NSD2 inh 4.2.
Screening CO[C@@H]1CN(C)C(=O)c2cc(NS(C)(=O)=O)ccc2OC[C@H](C)N(CC2CC2)C[C@H]1C returned INS-1E GSIS act 14.0.
`C[C@@H]1CCCCO[C@@H](CN(C)CC2CCCCC2)[C@@H](C)CN([C@H](C)CO)C(=O)c2cc(NC(=O)Cc3ccccc3)ccc2O1` gave INS-1E GSIS act -0.5 and miR-122 sensor 31.4[16.7 µM].
Screening Cc1cccc(N=C2NC(=O)/C(=C/c3cccnc3)S2)c1 returned INS-1E GSIS act 45.1*, DYRK1A inh -3.5, Wnt act -0.5 and NSD2 inh 2.3.
CCn1cc(C2=NC(C(C)C)CO2)c2ccccc21 (centres undefined) was read as INS-1E GSIS act 4.2, DYRK1A inh 0.4, Wnt act 6.3, MITF TRPM1 HTS -1.0 and miR-122 sensor 10.5.
C[C@H]1CCCCO[C@H](CN(C)CC2CC2)[C@@H](C)CN([C@@H](C)CO)C(=O)c2cc(NC(=O)Nc3ccccc3)ccc2O1 was read as INS-1E GSIS act -1.6 and miR-122 sensor 8.9[16.7 µM].
For COc1ccc(-c2csc(NC(=O)c3ccoc3C)n2)cc1 the results were INS-1E GSIS act 9.0, DYRK1A inh 4.9, Wnt act 12.6, MITF TRPM1 HTS 86.3* and NSD2 inh -0.3.
For Cc1noc(C)c1S(=O)(=O)Nc1ccc2c(c1)C(=O)N([C@H](C)CO)C[C@H](C)[C@H](CN(C)C(=O)Nc1cccc3ccccc13)OCCCC[C@H](C)O2 the results were INS-1E GSIS act -1.9 and miR-122 sensor -15.1[16.7 µM].
